# Assays:
# Assay in all cases: DAPPL (digital affinity profiling via proximity ligation, sequencing); 10 mM Tris-HCl pH 7.5, 50 mM NaCl, 1 mM DTT, 4% glycerol, room temperature, 30 min; GST-TFs on glutathione beads, 16-mer random dsDNA library, 0.1% formaldehyde crosslink after washing; high values mean tight binding
# FLI1 = molecular target: T1, FLI1 (Homo sapiens, UniProt Q01543 1-452); conditions: protein: recombinant; tags: N-terminal GST; dsDNA, one strand shown
# T1 sequence: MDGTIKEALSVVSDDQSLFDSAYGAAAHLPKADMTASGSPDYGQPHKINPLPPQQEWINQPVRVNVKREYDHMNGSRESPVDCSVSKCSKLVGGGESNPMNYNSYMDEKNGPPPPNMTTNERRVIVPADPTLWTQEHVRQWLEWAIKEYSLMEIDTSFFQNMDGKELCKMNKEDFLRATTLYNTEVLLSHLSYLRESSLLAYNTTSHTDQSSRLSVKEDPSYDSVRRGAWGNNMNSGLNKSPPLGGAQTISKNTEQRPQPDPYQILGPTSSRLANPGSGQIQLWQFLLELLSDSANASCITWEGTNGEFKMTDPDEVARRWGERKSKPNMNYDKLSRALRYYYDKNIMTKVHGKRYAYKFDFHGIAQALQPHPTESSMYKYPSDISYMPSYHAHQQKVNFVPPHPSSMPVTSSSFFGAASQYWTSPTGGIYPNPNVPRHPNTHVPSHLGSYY
# Summary of the method: (§1)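 Pools of DNA-barcoded human transcription factors, expressed in yeast as GST fusions on glutathione beads and combined with a tag-only sample, were incubated with 200 nmole of a 16-mer random double-stranded DNA library. Incubation took 30 min at room temperature in Tris/NaCl/DTT/glycerol buffer and was followed by washing, 0.1% formaldehyde crosslinking, proximity ligation (BsaI/T4 ligase, 1 h, 37 °C), PCR amplification and sequencing on an Illumina NextSeq500. Binding signal is the ratio of a hexamer's read frequency for a factor to its frequency for the tag-only sample.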
# ELK1 = molecular target: T2, ELK1 (Homo sapiens, UniProt P19419 1-428); conditions: protein: recombinant; tags: N-terminal GST; dsDNA, one strand shown
# T2 sequence: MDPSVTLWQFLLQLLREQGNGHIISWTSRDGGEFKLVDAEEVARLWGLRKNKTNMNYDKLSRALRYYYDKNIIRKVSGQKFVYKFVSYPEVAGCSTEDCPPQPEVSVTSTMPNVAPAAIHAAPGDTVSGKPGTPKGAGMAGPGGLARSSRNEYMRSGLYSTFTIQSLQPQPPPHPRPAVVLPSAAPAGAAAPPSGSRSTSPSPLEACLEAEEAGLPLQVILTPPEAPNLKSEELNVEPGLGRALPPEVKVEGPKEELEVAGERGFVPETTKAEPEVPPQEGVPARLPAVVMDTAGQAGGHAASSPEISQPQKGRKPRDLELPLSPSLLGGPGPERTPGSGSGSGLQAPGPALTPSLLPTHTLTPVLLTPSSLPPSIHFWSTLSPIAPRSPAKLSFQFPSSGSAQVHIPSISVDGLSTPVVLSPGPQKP
# Summary of the method: as §1
# GABPA = molecular target: T3, GABPA (Homo sapiens, UniProt Q06546 1-454); conditions: protein: recombinant; tags: N-terminal GST; dsDNA, one strand shown
# T3 sequence: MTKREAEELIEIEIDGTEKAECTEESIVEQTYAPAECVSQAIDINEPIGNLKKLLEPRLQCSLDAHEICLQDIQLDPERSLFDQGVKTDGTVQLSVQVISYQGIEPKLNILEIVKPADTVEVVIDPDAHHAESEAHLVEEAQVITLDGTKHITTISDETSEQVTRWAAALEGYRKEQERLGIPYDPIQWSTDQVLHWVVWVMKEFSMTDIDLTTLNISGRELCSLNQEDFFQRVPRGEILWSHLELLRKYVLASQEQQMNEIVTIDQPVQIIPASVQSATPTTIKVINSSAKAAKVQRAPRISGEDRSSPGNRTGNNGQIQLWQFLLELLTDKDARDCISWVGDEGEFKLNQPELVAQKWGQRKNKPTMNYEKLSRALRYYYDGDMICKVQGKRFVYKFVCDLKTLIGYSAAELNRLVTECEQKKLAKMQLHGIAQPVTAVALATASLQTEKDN
# Summary of the method: as §1
# ERG = molecular target: T4, ERG (Homo sapiens, UniProt P11308 1-479); conditions: protein: recombinant; tags: N-terminal GST; dsDNA, one strand shown
# T4 sequence: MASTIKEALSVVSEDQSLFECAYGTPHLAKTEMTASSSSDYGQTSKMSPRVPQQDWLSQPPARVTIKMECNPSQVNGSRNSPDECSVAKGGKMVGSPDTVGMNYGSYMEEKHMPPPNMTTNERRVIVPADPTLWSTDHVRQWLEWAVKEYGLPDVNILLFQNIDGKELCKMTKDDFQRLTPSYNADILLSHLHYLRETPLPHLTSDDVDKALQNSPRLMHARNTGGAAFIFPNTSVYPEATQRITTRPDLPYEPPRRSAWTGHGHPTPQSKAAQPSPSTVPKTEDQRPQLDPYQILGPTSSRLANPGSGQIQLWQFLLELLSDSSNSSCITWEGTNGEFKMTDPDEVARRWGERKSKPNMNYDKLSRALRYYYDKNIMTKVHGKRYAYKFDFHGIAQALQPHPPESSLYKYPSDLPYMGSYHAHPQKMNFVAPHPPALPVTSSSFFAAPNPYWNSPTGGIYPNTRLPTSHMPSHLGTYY
# Summary of the method: as §1
# ELF1 = ELF1 (Homo sapiens, UniProt P32519 1-619); conditions: protein: recombinant; tags: N-terminal GST; dsDNA, one strand shown
# Summary of the method: as §1
# EHF = molecular target: T5, EHF (Homo sapiens, UniProt Q9NZC4 1-300); conditions: protein: recombinant; tags: N-terminal GST; dsDNA, one strand shown
# T5 sequence: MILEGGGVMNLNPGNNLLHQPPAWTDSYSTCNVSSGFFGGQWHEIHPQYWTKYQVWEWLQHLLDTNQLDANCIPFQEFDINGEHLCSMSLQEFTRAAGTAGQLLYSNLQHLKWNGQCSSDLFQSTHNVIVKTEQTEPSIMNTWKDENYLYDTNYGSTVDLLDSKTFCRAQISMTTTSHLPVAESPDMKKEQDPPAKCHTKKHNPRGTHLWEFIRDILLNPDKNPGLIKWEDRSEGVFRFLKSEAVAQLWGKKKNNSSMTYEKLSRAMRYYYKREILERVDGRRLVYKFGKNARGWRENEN
# Summary of the method: as §1
# SPI1 = SPI1 (Homo sapiens, UniProt P17947 1-270); conditions: protein: recombinant; tags: N-terminal GST; dsDNA, one strand shown
# Summary of the method: as §1
# SPIB = SPIB (Homo sapiens, UniProt Q01892 1-262); conditions: protein: recombinant; tags: N-terminal GST; dsDNA, one strand shown
# Summary of the method: as §1
# ELK3 = molecular target: T6, ELK3 (Homo sapiens, UniProt P41970 1-407); conditions: protein: recombinant; tags: N-terminal GST; dsDNA, one strand shown
# T6 sequence: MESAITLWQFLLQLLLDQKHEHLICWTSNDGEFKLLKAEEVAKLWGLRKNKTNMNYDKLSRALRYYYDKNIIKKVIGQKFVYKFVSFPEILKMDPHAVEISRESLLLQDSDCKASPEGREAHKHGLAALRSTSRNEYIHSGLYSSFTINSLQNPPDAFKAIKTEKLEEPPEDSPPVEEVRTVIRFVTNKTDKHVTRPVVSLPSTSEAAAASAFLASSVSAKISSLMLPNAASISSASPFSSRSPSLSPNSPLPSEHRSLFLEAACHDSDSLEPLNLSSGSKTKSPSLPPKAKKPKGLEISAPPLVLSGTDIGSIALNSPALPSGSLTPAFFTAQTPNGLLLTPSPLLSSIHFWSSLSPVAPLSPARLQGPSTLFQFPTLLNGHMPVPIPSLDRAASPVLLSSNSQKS
# Summary of the method: as §1
# FEV = molecular target: T7, FEV (Homo sapiens, UniProt Q99581 1-238); conditions: protein: recombinant; tags: N-terminal GST; dsDNA, one strand shown
# T7 sequence: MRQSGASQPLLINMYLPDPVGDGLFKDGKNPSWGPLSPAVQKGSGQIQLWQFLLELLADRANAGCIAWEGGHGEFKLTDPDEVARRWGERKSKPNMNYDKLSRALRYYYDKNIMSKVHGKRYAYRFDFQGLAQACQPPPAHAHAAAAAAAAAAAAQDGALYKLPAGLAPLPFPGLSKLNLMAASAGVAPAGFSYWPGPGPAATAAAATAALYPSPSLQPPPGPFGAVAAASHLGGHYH
# Summary of the method: as §1
# ETV5 = ETV5 (Homo sapiens, UniProt P41161 1-510); conditions: protein: recombinant; tags: N-terminal GST; dsDNA, one strand shown
# Summary of the method: as §1
# HSF1 = HSF1 (Homo sapiens, UniProt Q00613 1-529); conditions: protein: recombinant; tags: N-terminal GST; chain copies: 3; dsDNA, one strand shown
# Summary of the method: as §1
# SPIC = molecular target: T8, SPIC (Homo sapiens, UniProt Q8N5J4 1-248); conditions: protein: recombinant; tags: N-terminal GST; dsDNA, one strand shown
# T8 sequence: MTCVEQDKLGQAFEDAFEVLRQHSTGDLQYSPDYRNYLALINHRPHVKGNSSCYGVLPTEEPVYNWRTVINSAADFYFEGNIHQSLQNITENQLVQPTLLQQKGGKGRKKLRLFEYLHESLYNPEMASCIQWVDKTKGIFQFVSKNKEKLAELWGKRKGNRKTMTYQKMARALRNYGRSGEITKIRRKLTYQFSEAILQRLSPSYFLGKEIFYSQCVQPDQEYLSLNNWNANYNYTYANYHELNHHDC
# Summary of the method: as §1
# ELF4 = ELF4 (Homo sapiens, UniProt Q99607 1-663); conditions: protein: recombinant; tags: N-terminal GST; dsDNA, one strand shown
# Summary of the method: as §1
# ELK4 = molecular target: T9, ELK4 (Homo sapiens, UniProt P28324-2 1-405); conditions: protein: recombinant; tags: N-terminal GST; dsDNA, one strand shown
# T9 sequence: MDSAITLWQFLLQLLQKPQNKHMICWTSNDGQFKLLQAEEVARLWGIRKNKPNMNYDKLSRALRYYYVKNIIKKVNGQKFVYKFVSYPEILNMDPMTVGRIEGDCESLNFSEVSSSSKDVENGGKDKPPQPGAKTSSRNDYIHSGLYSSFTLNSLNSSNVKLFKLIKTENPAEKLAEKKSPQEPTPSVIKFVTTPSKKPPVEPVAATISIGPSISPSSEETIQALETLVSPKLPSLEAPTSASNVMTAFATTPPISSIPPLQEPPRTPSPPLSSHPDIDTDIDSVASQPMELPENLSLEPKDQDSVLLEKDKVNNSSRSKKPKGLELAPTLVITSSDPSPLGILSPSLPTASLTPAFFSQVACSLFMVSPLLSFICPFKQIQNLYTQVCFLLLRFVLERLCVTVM
# Summary of the method: as §1
# ETV2 = molecular target: T10, ETV2 (Homo sapiens, UniProt O00321 1-342); conditions: protein: recombinant; tags: N-terminal GST; dsDNA, one strand shown
# T10 sequence: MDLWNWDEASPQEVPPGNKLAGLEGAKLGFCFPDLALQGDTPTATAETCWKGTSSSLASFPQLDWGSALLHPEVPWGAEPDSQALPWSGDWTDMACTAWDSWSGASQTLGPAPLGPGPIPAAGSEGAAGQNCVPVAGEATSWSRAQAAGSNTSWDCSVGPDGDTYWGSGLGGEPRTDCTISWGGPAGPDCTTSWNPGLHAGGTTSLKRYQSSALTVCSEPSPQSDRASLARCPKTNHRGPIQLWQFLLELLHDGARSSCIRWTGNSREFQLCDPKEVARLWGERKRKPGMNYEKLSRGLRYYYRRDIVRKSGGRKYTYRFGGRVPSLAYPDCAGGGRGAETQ
# Summary of the method: as §1
# ELF3 = molecular target: T11, ELF3 (Homo sapiens, UniProt P78545 1-371); conditions: protein: recombinant; tags: N-terminal GST; dsDNA, one strand shown
# T11 sequence: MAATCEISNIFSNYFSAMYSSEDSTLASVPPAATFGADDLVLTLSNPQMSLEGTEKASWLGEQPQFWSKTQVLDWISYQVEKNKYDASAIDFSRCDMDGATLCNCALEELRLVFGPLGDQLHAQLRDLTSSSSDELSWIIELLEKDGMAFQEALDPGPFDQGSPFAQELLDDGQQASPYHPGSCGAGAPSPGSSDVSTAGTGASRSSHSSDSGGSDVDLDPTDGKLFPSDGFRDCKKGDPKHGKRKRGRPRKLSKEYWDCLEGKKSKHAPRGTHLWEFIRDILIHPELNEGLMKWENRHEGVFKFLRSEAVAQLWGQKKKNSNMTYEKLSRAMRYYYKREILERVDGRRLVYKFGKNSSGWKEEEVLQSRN
# Summary of the method: as §1
# CRX = CRX (Homo sapiens, UniProt O43186 1-299); conditions: protein: recombinant; tags: N-terminal GST; dsDNA, one strand shown
# Summary of the method: as §1
# ETV1 = ETV1 (Homo sapiens, UniProt P50549 1-477); conditions: protein: recombinant; tags: N-terminal GST; dsDNA, one strand shown
# Summary of the method: as §1
# Chain of HSF1 (Q00613 whole entry): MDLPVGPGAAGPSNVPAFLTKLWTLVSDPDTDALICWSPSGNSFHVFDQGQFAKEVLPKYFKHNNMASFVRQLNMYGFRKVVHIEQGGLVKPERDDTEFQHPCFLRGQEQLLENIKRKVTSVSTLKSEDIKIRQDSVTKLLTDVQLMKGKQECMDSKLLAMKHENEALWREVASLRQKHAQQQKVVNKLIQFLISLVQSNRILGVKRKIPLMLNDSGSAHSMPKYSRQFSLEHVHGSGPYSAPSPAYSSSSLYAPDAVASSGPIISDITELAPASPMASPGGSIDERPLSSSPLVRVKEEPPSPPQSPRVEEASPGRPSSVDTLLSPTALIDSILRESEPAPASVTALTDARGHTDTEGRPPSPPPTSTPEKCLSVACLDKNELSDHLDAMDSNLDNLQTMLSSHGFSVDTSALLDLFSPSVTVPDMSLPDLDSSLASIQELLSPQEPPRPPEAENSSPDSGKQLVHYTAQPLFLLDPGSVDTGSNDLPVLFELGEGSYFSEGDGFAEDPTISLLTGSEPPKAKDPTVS
# Chain of SPIB (Q01892 whole entry): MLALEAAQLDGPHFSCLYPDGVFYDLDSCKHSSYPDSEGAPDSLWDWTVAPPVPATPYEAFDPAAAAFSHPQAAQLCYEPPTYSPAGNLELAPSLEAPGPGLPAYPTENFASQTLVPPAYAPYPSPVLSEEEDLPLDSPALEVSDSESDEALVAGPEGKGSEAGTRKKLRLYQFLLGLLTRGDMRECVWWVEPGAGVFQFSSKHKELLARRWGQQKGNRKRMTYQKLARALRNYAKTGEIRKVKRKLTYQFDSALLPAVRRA
# Chain of CRX (O43186 whole entry): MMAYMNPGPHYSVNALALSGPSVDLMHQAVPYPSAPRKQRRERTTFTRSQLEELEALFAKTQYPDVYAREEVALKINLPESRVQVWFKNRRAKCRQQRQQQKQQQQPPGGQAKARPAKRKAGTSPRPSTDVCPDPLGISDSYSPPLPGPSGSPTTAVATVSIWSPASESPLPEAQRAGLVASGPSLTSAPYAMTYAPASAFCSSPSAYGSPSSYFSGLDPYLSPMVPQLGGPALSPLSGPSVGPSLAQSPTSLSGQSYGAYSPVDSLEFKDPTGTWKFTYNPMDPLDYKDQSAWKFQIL
# Chain of ETV1 (P50549 whole entry): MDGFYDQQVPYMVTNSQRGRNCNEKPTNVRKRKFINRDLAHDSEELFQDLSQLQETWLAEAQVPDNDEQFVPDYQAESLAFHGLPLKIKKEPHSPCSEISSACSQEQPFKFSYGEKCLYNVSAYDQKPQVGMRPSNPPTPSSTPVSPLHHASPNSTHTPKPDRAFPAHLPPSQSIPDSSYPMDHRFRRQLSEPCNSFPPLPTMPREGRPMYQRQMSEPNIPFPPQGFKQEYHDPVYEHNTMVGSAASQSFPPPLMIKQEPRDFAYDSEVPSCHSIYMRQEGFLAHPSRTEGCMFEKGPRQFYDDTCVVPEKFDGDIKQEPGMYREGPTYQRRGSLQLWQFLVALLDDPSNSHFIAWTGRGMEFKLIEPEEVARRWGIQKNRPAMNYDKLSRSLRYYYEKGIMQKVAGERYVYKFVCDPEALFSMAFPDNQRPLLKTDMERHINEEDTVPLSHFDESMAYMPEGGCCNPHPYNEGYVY
# Chain of ETV5 (P41161 whole entry): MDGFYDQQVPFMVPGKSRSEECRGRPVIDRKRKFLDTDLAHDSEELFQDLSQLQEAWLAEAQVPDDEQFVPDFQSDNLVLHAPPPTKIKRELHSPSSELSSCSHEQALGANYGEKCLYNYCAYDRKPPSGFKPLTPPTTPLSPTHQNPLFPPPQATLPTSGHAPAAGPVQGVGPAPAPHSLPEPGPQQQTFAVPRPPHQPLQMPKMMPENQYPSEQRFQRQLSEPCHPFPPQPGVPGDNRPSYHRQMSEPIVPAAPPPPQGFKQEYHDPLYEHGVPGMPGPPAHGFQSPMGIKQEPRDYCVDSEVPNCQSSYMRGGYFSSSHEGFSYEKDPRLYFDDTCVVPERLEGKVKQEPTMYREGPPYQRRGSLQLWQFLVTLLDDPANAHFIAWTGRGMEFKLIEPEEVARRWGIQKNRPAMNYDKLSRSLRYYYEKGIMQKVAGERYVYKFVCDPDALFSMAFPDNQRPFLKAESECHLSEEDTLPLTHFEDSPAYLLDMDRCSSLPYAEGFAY
# Chain of ELF4 (Q99607 whole entry): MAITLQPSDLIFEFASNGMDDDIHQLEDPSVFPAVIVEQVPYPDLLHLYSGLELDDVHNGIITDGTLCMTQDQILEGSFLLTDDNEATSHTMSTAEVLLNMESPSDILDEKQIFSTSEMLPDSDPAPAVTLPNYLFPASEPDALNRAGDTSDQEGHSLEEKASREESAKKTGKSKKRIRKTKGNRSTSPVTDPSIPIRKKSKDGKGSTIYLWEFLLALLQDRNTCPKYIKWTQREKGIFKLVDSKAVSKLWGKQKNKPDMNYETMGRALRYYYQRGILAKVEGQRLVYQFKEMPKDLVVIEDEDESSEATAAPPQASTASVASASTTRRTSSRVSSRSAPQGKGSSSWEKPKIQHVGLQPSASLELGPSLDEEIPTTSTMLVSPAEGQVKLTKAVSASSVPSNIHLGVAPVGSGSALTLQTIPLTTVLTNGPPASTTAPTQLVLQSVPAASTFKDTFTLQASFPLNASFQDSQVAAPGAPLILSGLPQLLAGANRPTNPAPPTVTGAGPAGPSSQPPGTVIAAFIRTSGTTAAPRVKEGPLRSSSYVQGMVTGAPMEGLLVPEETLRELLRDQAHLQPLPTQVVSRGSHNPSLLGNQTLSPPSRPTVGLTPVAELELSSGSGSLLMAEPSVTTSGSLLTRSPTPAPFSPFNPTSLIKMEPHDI
# Chain of ELF1 (P32519 whole entry): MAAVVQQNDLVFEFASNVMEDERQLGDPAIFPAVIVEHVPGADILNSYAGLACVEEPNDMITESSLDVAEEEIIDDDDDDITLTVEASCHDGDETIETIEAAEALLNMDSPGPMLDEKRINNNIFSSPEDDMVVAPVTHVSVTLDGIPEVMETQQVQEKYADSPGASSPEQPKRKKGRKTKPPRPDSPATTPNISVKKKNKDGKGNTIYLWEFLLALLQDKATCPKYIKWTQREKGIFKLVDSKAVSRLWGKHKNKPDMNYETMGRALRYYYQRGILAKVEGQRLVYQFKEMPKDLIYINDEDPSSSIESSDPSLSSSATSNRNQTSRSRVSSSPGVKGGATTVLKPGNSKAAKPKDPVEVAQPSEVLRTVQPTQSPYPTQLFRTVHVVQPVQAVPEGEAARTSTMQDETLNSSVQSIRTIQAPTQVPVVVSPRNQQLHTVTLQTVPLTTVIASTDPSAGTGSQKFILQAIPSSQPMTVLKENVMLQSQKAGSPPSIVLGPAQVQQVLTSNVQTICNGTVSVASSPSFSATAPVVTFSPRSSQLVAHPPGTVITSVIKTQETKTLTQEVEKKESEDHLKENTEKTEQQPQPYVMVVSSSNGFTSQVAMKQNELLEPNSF
sequence,measurement,setting,value
AATATT,binding signal,FLI1,"1.39 fold enrichment (6-mer frequency, TF over GST control)"
same,binding signal,ELK1,"1.29 fold enrichment (6-mer frequency, TF over GST control)"
same,binding signal,GABPA,"1.29 fold enrichment (6-mer frequency, TF over GST control)"
same,binding signal,ERG,"1.18 fold enrichment (6-mer frequency, TF over GST control)"
same,binding signal,ELF1,"1.36 fold enrichment (6-mer frequency, TF over GST control)"
same,binding signal,EHF,"1.32 fold enrichment (6-mer frequency, TF over GST control)"
same,binding signal,SPI1,"1.23 fold enrichment (6-mer frequency, TF over GST control)"
same,binding signal,SPIB,"1.34 fold enrichment (6-mer frequency, TF over GST control)"
same,binding signal,ELK3,"1.42 fold enrichment (6-mer frequency, TF over GST control)"
same,binding signal,FEV,"1.3 fold enrichment (6-mer frequency, TF over GST control)"
same,binding signal,ETV5,"1.4 fold enrichment (6-mer frequency, TF over GST control)"
same,binding signal,HSF1,"1.93 fold enrichment (6-mer frequency, TF over GST control)"
same,binding signal,SPIC,"1.45 fold enrichment (6-mer frequency, TF over GST control)"
same,binding signal,ELF4,"1.38 fold enrichment (6-mer frequency, TF over GST control)"
same,binding signal,ELK4,"1.35 fold enrichment (6-mer frequency, TF over GST control)"
same,binding signal,ETV2,"1.23 fold enrichment (6-mer frequency, TF over GST control)"
same,binding signal,ELF3,"1.36 fold enrichment (6-mer frequency, TF over GST control)"
same,binding signal,CRX,"1.61 fold enrichment (6-mer frequency, TF over GST control)"
same,binding signal,ETV1,"1.36 fold enrichment (6-mer frequency, TF over GST control)"

# Source: publication PMC7862700, “An all-to-all approach to the identification of sequence-specific readers for epigenetic DNA modifications on cytosine”
